In ChEMBL document CHEMBL2218924, “A broad activity screen in support of a chemogenomic map for kinase signalling research and drug discovery” (Biochem J, 2013):

What follows are molecules tested against Tyrosine-protein kinase Fer (Homo sapiens) (UniProt P16591). Details: at 1 µM.
Chain of Tyrosine-protein kinase Fer (Homo sapiens) (P16591 whole entry, looked up): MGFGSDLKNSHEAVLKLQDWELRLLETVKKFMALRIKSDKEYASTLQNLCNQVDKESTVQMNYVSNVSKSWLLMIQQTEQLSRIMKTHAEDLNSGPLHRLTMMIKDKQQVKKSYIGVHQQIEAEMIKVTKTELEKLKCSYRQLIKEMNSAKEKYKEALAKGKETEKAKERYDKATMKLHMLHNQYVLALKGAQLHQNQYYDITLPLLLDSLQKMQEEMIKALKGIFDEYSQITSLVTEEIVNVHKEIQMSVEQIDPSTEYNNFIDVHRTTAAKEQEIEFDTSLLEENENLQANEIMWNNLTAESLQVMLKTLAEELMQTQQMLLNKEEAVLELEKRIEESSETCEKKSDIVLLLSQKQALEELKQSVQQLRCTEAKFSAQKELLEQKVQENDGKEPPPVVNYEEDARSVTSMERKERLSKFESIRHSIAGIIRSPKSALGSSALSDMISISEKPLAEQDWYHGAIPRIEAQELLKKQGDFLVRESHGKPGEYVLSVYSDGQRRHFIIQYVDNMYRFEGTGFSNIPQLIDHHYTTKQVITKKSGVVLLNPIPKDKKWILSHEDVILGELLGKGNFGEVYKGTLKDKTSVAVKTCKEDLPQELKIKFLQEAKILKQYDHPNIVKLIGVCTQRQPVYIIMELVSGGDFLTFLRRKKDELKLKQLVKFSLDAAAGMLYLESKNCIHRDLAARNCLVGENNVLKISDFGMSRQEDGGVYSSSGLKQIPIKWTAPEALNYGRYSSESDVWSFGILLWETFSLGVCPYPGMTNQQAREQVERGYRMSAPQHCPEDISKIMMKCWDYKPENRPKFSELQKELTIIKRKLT

| SMILES | residual activity [%] |
| --- | --- |
| Nc1nc(Nc2ccc(S(N)(=O)=O)cc2)nn1C(=O)c1c(F)cccc1F | 101 |
| Nc1n[nH]c2nc3ccccc3nc12 | 90 |
| O=C1NC(=O)C(c2cn(CCCO)c3ncccc23)=C1c1cnccn1 | 89 |
| CC(C)[C@H](CO)Nc1nc(Nc2cc(N)cc(Cl)c2)c2ncn(C(C)C)c2n1 | 88 |
| COc1cc2ncnc(Nc3cccc(Cl)c3)c2cc1OC | 113 |
| O=C(O)/C=C/c1cc(Br)c(Br)c(Br)c1Br | 97 |
| COc1ccc2c(c1)c(C1=C(c3c[nH]c4ccccc34)C(=O)NC1=O)cn2CCCN(C)C | 102 |
| N#Cc1c(NC(=O)c2cccc3ccccc23)sc2c1CCCC2 | 89 |
| COc1cc2c(cc1OC)-c1n[nH]c(Nc3cccc(F)c3)c1C2 | 100 |
| Nc1ncnc2[nH]nc(Nc3ccc(F)cc3)c12 | 98 |
| O=C(CCCc1ccc(-c2ccccc2F)cc1)Nc1ccc(O)cc1 | 109 |
| CCCC(=O)Oc1ccc2[nH]c(C(=O)c3cc4ccccc4[nH]3)cc2c1 | 107 |
| O=c1cc(N2CCOCC2)oc2c(-c3ccccc3)cccc12 | 101 |
| N#C/C(=C1/Nc2ccccc2S1)c1ccnc(NCCc2cccnc2)n1 | 89 |
| CC(C)(C)c1nc2c3ccc(F)cc3c3c(=O)[nH]ccc3c2[nH]1 | 67 |
